# Screening results (PubChem BioAssay)
# Pf growth 48h: P. falciparum growth inhibition at 48 hours (one generation); P. falciparum luciferase growth in erythrocytes, 48 h; Potency, µM (doses to about 28.7 µM), for the others: top-dose activity change, negative = inhibition, actives largely listed as inhibitors; 310,000 tested, 5.9% active; AID 504832; further: potency means the concentration at half of the fitted maximal effect; on the % scale 0 is the no-effect control and ±100 the full control effect
#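 Cell-based growth assay: transgenic P. falciparum expressing firefly luciferase, cultured in red cells within RPMI 1640 containing 0.5% w/v Albumax, 24 mM bicarbonate and gentamycin. A drop in luciferase activity indicates inhibition.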
# Shiga toxin inh: Shiga toxin inhibition; Vero cells, Shiga toxin protein synthesis inhibition reporter; inhibition, % at 38.7 µM; 290,000 tested, 9.2% active; in the data active means inhibition mostly above about 28%, no sharp cut-off; inactive means mostly below about 43%; further: 0% is about no effect
# HCV inh: HCV inhibition; Potency, µM (highest dose often 41.8 µM), without a hit: top-dose activity change, negative = inhibition, usual class: inhibitors; Huh7.5.1 HCVcc-Cre infection, luciferase reporter, 44 h; AID 651820; 340,000 tested, 3.4% active; further: potency means the concentration at half of the fitted maximal effect; on the % scale 0 is the no-effect control and ±100 the full control effect
#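 Infectious HCV cell culture screen: compound-treated cells (1,000/well, pre-plated 4 h) are infected with HCVcc-Cre at roughly 0.5 moi and grown 44 h. Infection is quantified by luciferase signal after 15 min substrate incubation at room temperature.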
# Pf growth 96h: P. falciparum growth inhibition at 96 hour, primary screen for plastid delayed-death inhibitors. Potency, µM (series often up to 28.7 µM), inactives show top-dose activity change, negative = inhibition, usual class: inhibitors. 320,000 tested, 6.9% active. P. falciparum luciferase reporter growth, 96 h. AID 504834; further: potency means the concentration at half of the fitted maximal effect; on the % scale 0 is the no-effect control and ±100 the full control effect
#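 Delayed-death screen, second-generation endpoint: infected erythrocytes, 2% hematocrit, 0.05% parasitemia final; 96 hours at 37 C, 5% CO2; luciferase detection reagent; luminescence decrease equals reduced growth.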
# HCMV inh: human cytomegalovirus inhibition. AID 1259415. HFF cells, HCMV-luciferase reporter, 72 h; stronger effect = lower value. activity change, negative = inhibition, % at 57.5 µM. 410,000 tested, 4.5% active; in the data active means activity change below about -60%; inconclusive means no clear call, values can overlap the other calls; inactive means above about -39%; further: on the % scale 0 is the no-effect control and ±100 the full control effect
#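 HFF cells seeded 16 h at 37C, treated with compounds, infected with luciferase-reporter HCMV at MOI 1 PFU/cell; luciferase read at 72 h post infection, normalized to buffer-only and Salinomycin controls.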
# Cycloheximide cs: counter-screen for Shiga toxin inhibitors: cycloheximide protein synthesis inhibition. cell reporter, cycloheximide protein synthesis inhibition counterscreen. max response, %. 300,000 tested, 12% active; in the data active means max response mostly above about 13%, no sharp cut-off; inactive means mostly below about 14%; further: read at 38.3 µM for the half of the compounds with a filed dose; 0% is about no effect
# * hit, by the source's call; i = inactive; ? = inconclusive; . = not tested or not shown; ! = not active in a repeat; [ ] = another dose, or the depositor's remark. Rows were chosen to be rich in hits. Some 21% of all compounds tested hit in one or more screens of this group. Unless noted, the call rests on the fitted dose curve; in most records, active means well fitted inhibition curve with a large enough effect; inconclusive means small, poorly fitted or top-dose-only effect, or another doubt; inactive means no such curve, though single readings can be large or run the other way.
SMILES,Pf growth 48h,Shiga toxin inh,HCV inh,Pf growth 96h,HCMV inh,Cycloheximide cs
CCOC(=O)c1cc(NC(=O)c2ccc(C)cc2)c(=O)oc1C(F)(F)F,?,25.6,-2.6%,35.7%,?,17.8
C=CCn1c(N)c(C(=O)OCCC)c2nc3ccccc3nc21,0.0%,-25.8,?,?,-10.5,-6.8
O=C(NCCCN1CCOCC1)c1onc(CSc2nc3ccccc3[nH]2)c1C(=O)NCCCN1CCOCC1,21.5%,0.5,11.8%,74.1%,-28.4,-1.3
Cc1ccccc1NC(=O)c1c(C)oc2ccc(O)c(CN3CCN(C)CC3)c12,.,.,.,.,-13.7,.
COC(=O)c1c(C)[nH]c(C(=O)C(C)OC(=O)c2c(C)noc2C)c1C (centres undefined),?,.,?,4.15µM*,-10.0,.
Cc1noc(C)c1CCC(=O)N1CCCC(CCC(=O)NCc2ccc(F)c(F)c2)C1 (centres undefined),-36.2%,13.9,29.0%,-0.4%,-29.0,19.3*
CN(CCC#N)c1ccc(C=C(C#N)c2ccc(Br)cc2)cc1,.,.,.,.,8.8,.
Cc1ccc(-c2csc3ncnc(N4CCN(S(=O)(=O)c5cccs5)CC4)c23)cc1,6.57µM*,.,?,?,.,.
CN(C)c1ccc(C(CNC(=O)c2ccccc2Cl)N2CCCC2)cc1 (centres undefined),.,.,.,.,-10.9,.
c1ccc(-c2ccc(-c3n(-c4ccccn4)c4ccccc4[n+]3-c3ccccn3)cc2)cc1,?,-2.5,?,14.7µM*,-1.9,12.8
CCC(C)C(NC(=O)c1ccccc1NC(=O)c1ccco1)C(=O)NNC(=O)c1ccc(OC)cc1 (centres undefined),9.28µM*,20.3,?,8.28µM*,6.3,0.6
Cc1cccc(-n2ncc3c(N4CCCC4)ncnc32)c1,i,85.5*,?,.,-1.7,32.5*
N#Cc1ccc(CSc2ccc(S(=O)(=O)N3CCCC3)cn2)cc1,-21.8%,.,?,-28.6%,-4.9,.
CN(C)Cc1ccccc1Sc1cccc2ccccc12,-29.9%,-9.1,?,?,-22.4,-7.1
CCN(CC(=O)Nc1c(F)cccc1F)C(=O)CCN1C(=O)C2CCCCC2C1=O (centres undefined),?,.,2.2%,30.7%,-18.0,.
COc1ccccc1NC(=O)N1CCOc2ccccc21,.,.,.,.,-10.9,.
O=C(Nc1ccc(-c2nc3ccccc3[nH]2)cc1)c1ccc2c(c1)OCO2,9.28µM*,20.6,?,5.22µM*,-5.0,28.3*
CCOc1ccc(NC(=O)Nc2cc(C)ccc2F)cc1,.,53.8*,?,-8.7%,77.9,34.5*
CC(=O)Nc1c2sscc-2n(C)c1=O,.,35.6*,.,.,.,47.3*
CSc1cccc(NC(=S)NCCCN2CCN(c3ccc(F)cc3)CC2)c1,?,-12.4,24.6%,8.28µM*,-20.7,-1.3
O=C1c2ccc3c4c(ccc(c24)C(=O)N1c1cccc(O)c1)C(=O)N(c1cccc(O)c1)C3=O,1.85µM*,3.1,5.01µM*,1.04µM*,-88.1*,-3.8
CCc1ccc2c(c1)C(c1ccncc1)=NNC(c1ccccc1)=N2,?,57.6,2.2%,59.4%,-4.7,21.3
CCc1nc(Nc2ccccc2)c2nnn(Cc3ccccc3)c2n1,37.2%,-14.0,?,10.4µM*,22.2,1.1
O=C(c1ccco1)N1CCN(Cc2nc3ccccc3c(=O)n2-c2ccc(F)cc2)CC1,.,-6.1,1.7%,9.28µM*,-21.9,-1.5
Cc1cccc(-c2nn(-c3ccccc3)cc2C(=O)Nc2cccc(S(=O)(=O)NC3=NCCC3)c2)c1,?,.,-32.2%,-9.8%,-17.0,.
SMILES,Pf growth 48h,Shiga toxin inh,HCV inh,Pf growth 96h,HCMV inh,Cycloheximide cs
CCc1nc2ccc(C(=O)Nc3ccc(NC(C)=O)cc3)cn2c1N(C)CCC(C)C,.,.,.,.,20.5,.
COc1ccc(-c2cnnc(N/N=C/c3ccc(O)c(OC)c3)n2)cc1,-11.0%,-0.6,?,5.22µM*,?,20.3*
CCC(=O)c1ccc(OC(=O)N(C)c2ccccc2)cc1,56.3%,74.7,0.1%,4.1%,-8.6,25.5*
O=C(COc1ccc([N+](=O)[O-])cc1)Nc1ccc2c(c1)CCC2,-3.0%,.,-13.9%,54.5%,-1.5,.
Cc1nn(Cc2ccccc2)c(Cl)c1C(=O)OC(C)C#N (centres undefined),?,-2.1,7.8%,-15.0%,-11.4,-1.7
O=C(Nc1cc(S(=O)(=O)N2CCOCC2)ccc1N1CCOCC1)c1ccc(Cl)nc1,-16.7%,-12.9,-6.5%,-26.3%,-21.2,-1.0
O=C(NCCc1nc2ccccc2[nH]1)c1ccc(Cl)c([N+](=O)[O-])c1,?,-6.2,8.7%,24.5%,21.6,-1.5
COc1ccc(OCc2cc(C(=O)N(C)Cc3cc(C4CC4)n[nH]3)no2)c(Cl)c1,9.28µM*,137.6*,?,-20.8%,-29.9,40.3*
Cc1cccc(NC(=O)Cn2c(C)c(C#N)c3ccccc32)c1C,2.08µM*,-4.5,2.1%,.,-15.4,-2.9
CC(C)CC(=O)c1c[nH]c(C(=O)NCCc2ccccn2)c1,12.6%,24.8,4.2%,11.1%,24.7,27.8*
CCn1c(=O)c2sccc2n2c(CCC(=O)Nc3cc(C)cc(C)c3)nnc12,.,.,.,.,-38.8,.
COC(=O)c1ccc2c(=O)n(CCCCCC(=O)N3CCN(c4ccccc4)CC3)c(=O)[nH]c2c1,.,2.4,10µM*,1.7%,-29.1,-2.6
CC(SCC(=O)NC(C)C1CC2CCC1C2)C(=O)O (centres undefined),7.4%,-11.3,2.5%,11.4%,-39.1,-0.5
CC(=O)N1CCCc2cc(S(=O)(=O)N3CCCC(C(=O)N4CCN(c5cc(C)ccc5C)CC4)C3)ccc21 (centres undefined),?,-5.7,10µM*,0.0%,-77.6*!,-7.2
O=C(Nc1ccc2oc(-c3cc(Br)ccc3Cl)nc2c1)c1cc2ccccc2o1,.,.,.,.,26.1,.
CCC(C)[C@H](NC(=O)[C@H](Cc1ccccc1)n1c(=O)[nH]c2ccccc2c1=O)C(=O)N1CCC[C@@H]1C(=O)O (some centres undefined),2.2%,-9.1,5.7%,?,-9.2,-4.0
COCCNC(=O)/C(C#N)=C/c1cc(C)n(-c2ccc(C)cc2)c1C,0.0%,63.1*,10µM*,6.8%,15.6,49.5*
O=C(c1ccccc1)c1ccc(Oc2ncccn2)cc1,94.3%,196.8,-12.9%,-34.6%,18.9,57.8*
COc1cccc(/C=N/n2c(=S)n(C)c3cc(C)c(C)cc32)c1OC,?,-21.0,-29.9%,-1.4%,11.8,-2.6
O=c1oc2c(O)c(O)cc3c(=O)oc4c(O)c(O)cc1c4c23,5.22µM*,-6.1,-8.0%[8.37 µM],3.7µM*,.,-2.4
CN1CCN(Cc2coc3c(Cl)cc(Cl)cc3c2=O)CC1,19.5%,.,?,-9.2%,15.4,2.4
COC(=O)[C@@]1(Cc2ccc(F)cc2)[C@H]2c3cc(C(=O)N4CCCC4)n(Cc4ccccc4)c3C[C@H]2CN1C(=O)c1ccccc1,.,.,.,.,-25.9,.
